A selection: hits, their analogues and other compounds. The true share with any hit is near 6.9%.
SW480 rereplic: inducers of DNA re-replication in SW480 colon cancer cells; Potency, µM (highest dose often 46.1 µM), for inactives: at the top dose re-replication activation, hits mostly activators; SW480 DNA re-replication, Hoechst DNA content imaging, 48 h; AID 624297; actives 1.8% (n = 340,000); also: potency is read from the fitted curve at half-maximal effect; % of control where 0% means no effect; nearly all actives have a fitted effect of over 55% in size
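Per well, 250 cells were exposed to pinned compound for 48 hr. Nuclear DNA was visualised with Hoechst (40 min, 37 C) and total object intensity recorded by fluorescence scanning.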
Vif-APOBEC3G blk: blocks the Vif interaction with human APOBEC3G | Potency, µM (series often up to 46.1 µM), for inactives: at the highest dose activity, negative = active, hits mostly inhibitors | HeLa A3G-eYFP + Vif (tagged APOBEC3G with the HIV-1 protein that degrades it), YFP fluorescence, overnight | actives 0.076% (n = 410,000) | Q9HC16; also: potency is read from the fitted curve at half-maximal effect; % is scaled to controls: 0 for no effect and ±100 for the full control effect; nearly all actives have a fitted effect of over 60% in size
Target sequence (Q9HC16 whole entry, looked up): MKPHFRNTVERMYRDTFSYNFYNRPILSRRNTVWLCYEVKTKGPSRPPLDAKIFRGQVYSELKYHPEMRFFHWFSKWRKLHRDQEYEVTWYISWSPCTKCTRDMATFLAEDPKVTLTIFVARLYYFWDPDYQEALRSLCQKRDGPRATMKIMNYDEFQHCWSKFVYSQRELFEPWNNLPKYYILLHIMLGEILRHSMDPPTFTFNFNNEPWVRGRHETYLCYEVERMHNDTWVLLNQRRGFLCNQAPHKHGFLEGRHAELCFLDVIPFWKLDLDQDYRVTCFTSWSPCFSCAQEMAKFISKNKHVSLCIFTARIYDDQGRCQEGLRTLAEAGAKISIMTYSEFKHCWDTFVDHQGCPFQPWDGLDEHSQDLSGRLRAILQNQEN
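Read-out is eYFP fluorescence (Ex 488/Em 500-530) from Vif-expressing HeLa A3G-eYFP cells; more signal means A3G escaped Vif-mediated degradation. Cells plated overnight, compound pinned in, incubated overnight at 37 deg C.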
IL-1B inflam inh: inhibitors of inflammasome signaling (IL-1 beta secretion); THP-1 LPS/ATP IL-1B secretion, AlphaLISA, 16 h; hits give low values; activity change, % at 57.5 µM; actives 4.7% (n = 360,000); AID 743279; in the data active = activity change below about -50%; inconclusive = mostly about -30% to -49%; also: % is scaled to controls: 0 for no effect and ±100 for the full control effect
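THP-1 cells pretreated 1 hr with compounds (up to 57.5 uM final), then stimulated with LPS (250 ng/mL final) plus ATP (1.25 mM final); secreted IL-1B measured by AlphaLISA after 16 hr, decreased signal indicating inhibition.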
MCF10A rerep: inducers of DNA re-replication in MCF 10A breast cells; MCF 10A DNA re-replication, Hoechst nuclear intensity, 48 h; Potency, µM (series often up to 46.1 µM), for the others: at the top dose activity, positive = re-replication, hits mostly activators; actives 2.9% (n = 350,000); AID 624296; also: potency is read from the fitted curve at half-maximal effect; % of control where 0% means no effect; nearly all actives have a fitted effect of over 50% in size
Vif-A3F inh: Vif-A3F binding inhibition | HeLa A3F-eYFP + Vif (tagged APOBEC3F with the HIV-1 protein that degrades it), YFP fluorescence increase | actives 0.2% (n = 390,000) | Potency, µM (highest dose often 46.1 µM), inactives show top-dose activity, negative = active; also: potency is read from the fitted curve at half-maximal effect; % of control where 0% means no effect; nearly all actives have a fitted effect of over 65% in size
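HeLa cells stably expressing A3F-eYFP plus Vif, plated and incubated overnight at 37 deg C, then exposed to compounds overnight at 37 deg C. Blocked degradation read as raised yellow fluorescence (Ex 488/Em 500-530).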
Giardia killer: kills Giardia lamblia; actives 0.15% (n = 340,000); Giardia lamblia trophozoite viability; activity change, % at 7.66 µM, hits read low; in the data active = activity change below about -80%; inconclusive = between about -30% and that limit;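 also: parasites exposed to compound for two days anaerobically before the ATP read; % is scaled to controls: 0 for no effect and ±100 for the full control effect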
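ATP-content bioluminescence gauges trophozoite survival. Cells (100/well) receive compound and incubate anaerobically for 48 hrs at 37 deg C; detection reagent follows for 15-30 min at room temperature.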
An asterisk follows results filed as active; ? = inconclusive; . = no result shown; ! = not active in a repeat; [ ] = another dose, or the depositor's remark. Unless noted, calls follow the shape of the dose curve; as a rule, active = well fitted curve in the direction sought with a large enough effect; inconclusive = small, poorly fitted or top-dose-only effect, or another doubt; inactive = no such curve, though single readings can be large; an effect the other way counts as inactive or inconclusive.

SMILES	SW480 rereplic	Vif-APOBEC3G blk	IL-1B inflam inh	MCF10A rerep	Vif-A3F inh	Giardia killer
Cc1ccc2c(c1C)NC(=O)CC2c1ccc(Cl)cc1Cl (stereo not given)	.	-6%	.	.	-2%	.
COc1cc2c(NC3CCN(C(C)C)CC3)nc(N3CCCN(C)CC3)nc2cc1OCCCN1CCCC1	.	-3%	.	.	.	.
O=C(OCC1CCCO1)c1ccc2c(c1)N(Cc1ccccc1F)C(=O)c1ccccc1S2(=O)=O (stereo not given)	.	-1%	.	.	-6%	.
CC(=O)Nc1ccc(NC(=O)CCN2C(=O)c3ccccc3C2=O)cc1	-38%	-8%	-3	0.58µM*	6%	-11
O=C(O)c1sccc1SCc1ccc(Cl)c(Cl)c1	-11%	-4%	11	12%	2%	-3
CC1Cc2ccccc2C[N+]1(C)CC(=O)c1ccc(I)cc1 (stereo not given)	.	2%	.	.	.	.
Cc1ccc(Sc2c(CO)c(-c3ccccc3)nn2C)cc1	0.82µM*	-43%	-11	1µM*	-17%	-5
CC(C)(CNC(=S)NCCc1ccccc1)CNC(=S)NCCc1ccccc1	?	-1%	-70*	23µM*	-13%	0
COc1cccc(C(=O)c2sc(Nc3ccc(F)c(Cl)c3)nc2N)c1	.	1%	.	.	0%	.
COc1ccc(C(C(=O)NC2CCCC2)N(C(=O)c2snc(-c3ccc(F)cc3)c2N)c2ccccc2)cc1 (stereo not given)	17%	1%	14	2%	-4%	5
O=C1COc2cc(S(=O)(=O)CCC(=O)N3CCN(c4ccccc4)CC3)c(Cl)cc2N1	.	5%	.	.	2%	.
O=C(COC(=O)c1ccccc1Cl)NCc1cccs1	.	2%	7	.	-9%	.
CC(=O)Nc1ccc(NC(=O)c2ccccc2Br)cc1	.	-3%	-11	.	.	.
CCc1nc2ccc(C(=O)NC3CCN(Cc4ccccc4)CC3)cn2c1N(CC)Cc1cccc(Br)c1	.	-5%	-102*	.	.	.
COc1cc(-c2ccc(NC(=O)c3ccc(C)cc3)c(OC)c2)ccc1NC(=O)c1ccc(C)cc1	2.6µM*	-1%	-10	1.6µM*	-5%	-16
Cc1cc(C)nc(SCC(=O)c2ccc3c(c2)OCCO3)n1	0%	2%	?	15µM*	-1%	10
CCCCNC(=O)CSc1nc2ccccc2nc1Cc1ccc(Cl)cc1	.	3%	.	.	3%	.
COc1ccc(C(C(=O)NC2CCCCC2)N(Cc2cccs2)C(=O)Cc2c[nH]c3ccccc23)cc1 (stereo not given)	16%	0%	-59*	27%	3%	-15
CCCn1c(=N)n(CC(=O)c2ccc([N+](=O)[O-])cc2)c2ccccc21	-3%	-3%	-53*	15µM*	?	11
CCOc1cc(CNCCO)ccc1OCC(=O)NC(C)(C)C	-1%	-1%	-6	10%	5%	-16
Cc1ccc(N(CC(=O)NCCc2ccc(Cl)cc2)S(=O)(=O)c2c(C)noc2C)cc1	8%	-2%	-2	4%	-12%	18
CCCCCCNC(=O)C(C#N)c1nc2ccccc2nc1N1CCOCC1 (stereo not given)	-4%	-5%	-3	-4%	?	7
CCOCCc1nn2c(=O)cc(COC(=O)c3ccc(NC(=O)c4cccs4)cc3)nc2s1	.	3%	.	.	-10%	.
COc1ccc(-c2csc(C3=C(O)CN(C(C)C)C3=N)n2)cc1OC	8%	-10%	-76*	-5%	4%	-6
CCc1ccccc1Nc1ncnc2c1cnn2-c1ccc(Cl)cc1	.	1%	.	.	5%	.
SMILES	SW480 rereplic	Vif-APOBEC3G blk	IL-1B inflam inh	MCF10A rerep	Vif-A3F inh	Giardia killer
COc1cc(/C=C2\C(=O)N(CCC#N)N=C2C)ccc1OCC(=O)Nc1ccccc1	?	-7%	-61*	?	-33%	15
O=C(COC(=O)c1ccccc1Nc1ccccc1)c1ccccc1	18%	-4%	-60*	?	0%	-5
CCOc1ccc(CNC(=O)COc2cc(=O)n(C)c3ccccc23)cc1	.	5%	.	.	-11%	.
COC(=O)c1ccc(COc2ccccc2/C=C(\C#N)C(=O)Nc2ccc(C)cc2C)cc1	15%	-11%	0	?	-1%	-11
COc1ccc(OC2C(=O)N(c3cc(C)ccc3C)C2c2ccc(OC)c(OC)c2)cc1 (stereo not given)	.	-7%	0	0%	-13%	7
O=C(Cc1ccc(Cl)cc1Cl)Nc1cccc(S(=O)(=O)Nc2ccccc2F)c1	-2%	0%	-102*	?	-2%	23
Cc1nc(N2CCC(C)CC2)c2c(C)c(C(=O)O)sc2n1	-11%	3%	-8	10%	0%	0
O=C(/C=C/c1ccc(OCCCF)cc1)N1CCN(Cc2ccccc2)CC1	-5%	0%	-53*	13%	-7%	-18
O=C1NC(=O)C(c2cn(-c3ccccc3)nc2-c2ccc(F)cc2)N1 (stereo not given)	?	0%	-11	18µM*	0%	-4
N#CCSc1nnc(Cc2cccc3ccccc23)n1C1CCCCC1	3%	1%	-65*	4%	5%	-21
CCOc1ccc(Nc2oc(-c3ccc(Cl)cc3)nc2C#N)cc1	?	-12%	-9	21µM*	-1%	1
CCNC(=O)[C@@H]1CCCN1C(=O)[C@H](CCCN=C(N)N)NC(=O)[C@H](CC(C)C)NC(=O)[C@@H](Cc1c[nH]c2ccccc12)NC(=O)[C@H](Cc1ccc(O)cc1)NC(=O)[C@H](CO)NC(=O)[C@H](Cc1c[nH]c2ccccc12)NC(=O)[C@H](Cc1cnc[nH]1)NC(=O)[C@@H]1CCC(=O)N1	?	.	.	30µM*	.	.
CCOC(=O)c1ccc(N=c2sc(C(=O)OC)cc(=O)n2-c2ccc(C(=O)OCC)cc2)cc1	?	?	-72*	?	?	-13
COc1cc(-c2nc3c(c(C)nn3-c3ccccc3)c3cc(OC)c(OC)cc23)ccc1O	16%	-1%	?	13µM*	-5%	22
CCOC(=O)c1ccc(S(=O)(=O)N2CCN(c3nc(-c4ccccc4)nc4ccccc34)CC2)cc1	.	0%	.	.	.	14
Cc1cc(C)c2c(=O)n(CC(=O)NCCCN3CCOCC3)sc2n1	2%	3%	-97*	?	-27%	35
O=C(c1ccccn1)N1N=C2/C(=C/c3ccccc3)CCCC2C1c1ccccc1 (stereo not given)	?	2%	1	0%	10%	-28
